Screening data as filed in PubChem.
D2 PAM-1: Beta-Arrestin HTS for Positive Allosteric Modulators of the Human D2 Dopamine Receptor: Potentiators | potentiation, % (concentration not given with the values) | 360,000 tested, 0.23% active | DiscoveRx D2 beta-arrestin cells, luminescence, 90 min; 100% = 57 uM dopamine signal | D(2) dopamine receptor (Homo sapiens), P14416; in the data active = potentiation above about 50%
Target sequence (P14416 whole entry, looked up): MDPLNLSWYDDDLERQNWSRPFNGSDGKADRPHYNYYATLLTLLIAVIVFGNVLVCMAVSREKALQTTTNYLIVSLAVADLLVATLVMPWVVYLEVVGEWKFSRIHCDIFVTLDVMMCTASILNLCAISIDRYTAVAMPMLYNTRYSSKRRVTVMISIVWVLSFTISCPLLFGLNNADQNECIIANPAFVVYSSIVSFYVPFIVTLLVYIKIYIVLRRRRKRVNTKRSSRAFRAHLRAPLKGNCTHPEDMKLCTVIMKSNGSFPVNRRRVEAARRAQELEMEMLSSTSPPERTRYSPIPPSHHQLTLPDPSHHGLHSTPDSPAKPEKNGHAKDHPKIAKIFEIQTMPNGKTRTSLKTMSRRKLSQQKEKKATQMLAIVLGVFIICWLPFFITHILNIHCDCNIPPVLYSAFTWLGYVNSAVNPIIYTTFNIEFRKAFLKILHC
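PathHunter D2 cells, attached overnight at 37 deg C, received compound in DMSO plus dopamine at EC20 (50 nM final) for 90 min at 37 deg C. Beta-arrestin recruitment was read as luminescence after 1 h with detection reagent at ambient temperature.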
D2 ag-1: Beta-Arrestin HTS for Positive Allosteric Modulators of the Human D2 Dopamine Receptor: Agonists. D(2) dopamine receptor (Homo sapiens), P14416. DiscoveRx PathHunter D2 beta-arrestin, luminescence, 90 min; 100% = 57 uM dopamine signal. activation, % (test concentration not listed). 360,000 tested, 0.084% active. AID 624465, 2012; in the data active = activation above about 40%
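DiscoveRx PathHunter D2 beta-arrestin cells (2,100/well) attached overnight, then compound-stimulated 90 min at 37 C in HBSS/10 mM HEPES/0.1% Tween-20 buffer; beta-galactosidase complementation read by luminescence after 1 h at ambient temperature. Dopamine 57 uM final (EC100) as control.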
D2 antagonist: HTS Assay for Allosteric Antagonists of the Human D2 Dopamine Receptor: Primary Screen for Antagonists; 340,000 tested, 2% active; inhibition, % at 10 µM; D(2) dopamine receptor (Homo sapiens), P14416; HEK293 TREx D2 cells, calcium flux, dopamine EC80; in the data active = inhibition above about 30%; inactive = below that, where a call was filed; also: 0% is about no effect
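Dopamine at EC80 is the agonist stimulus; test compounds precede it by 180 s. Calcium flux read kinetically in a force-coupled, inducible HEK293 T-REx D2 cell line.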
D2 PAM-2: HTS Assay for Positive Allosteric Modulators of the Human D2 Dopamine Receptor: Primary Screen for Potentiators; 340,000 tested, 0.34% active; AID 485347, 2010; HEK293 T-REx D2, calcium flux, EC20 dopamine potentiation; potentiation, % at 10 µM; D(2) dopamine receptor (Homo sapiens), P14416;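 active = potentiation over 3 SD above the plate norm, cut at about 30% in these data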; also: 0% is about no effect
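Cells plated with tetracycline inducer and held overnight at 30 C; calcium dye loaded 30–90 min at room temperature; baseline taken, compound added and read 180 s; EC20 dopamine then added and read 180 s.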
D2 ag-2: HTS Assay for Allosteric Agonists of the Human D2 Dopamine Receptor: Primary Screen for Agonists; D(2) dopamine receptor (Homo sapiens), P14416; HEK293 T-REx D2 cells, calcium flux agonist mode; activation, % at 2 µM; 340,000 tested, 0.53% active; AID 485358, 2010;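 active = activation over 3 SD above normal in the single-dose calcium agonist read, cut at about 30% in these data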; also: 0% is about no effect
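Tetracycline-induced HEK293 Trex cells with D2 receptor force-coupled to calcium signaling, plated overnight at 30 C and loaded with no-wash calcium dye. Calcium flux read kinetically for 180 s after compound addition; responses flag agonists.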
Active calls of the source: *; ? = inconclusive; . = no result given. Compounds with a hit are over-represented: about 2.4% of the library has one in this group of screens.

SMILES | D2 PAM-1 | D2 ag-1 | D2 antagonist | D2 PAM-2 | D2 ag-2
CCCc1nn2c(=O)cc(COC(=O)CNC(=O)COc3ccc(C)cc3)nc2s1 | . | . | . | -9 | 1
CCC(=O)NCCc1nc2cc(NC(=O)c3ccc(F)cc3)ccc2n1C | -11 | -4 | -14 | 6 | 2
O=C(NCC(c1ccc(F)cc1)N1CCOCC1)c1nn(-c2ccccc2)c(=O)c2ccccc12 (stereo not drawn) | -2 | -5 | 70* | -33 | 0
Cc1ccc(-c2nnc(SCC(=O)NCCC(C)C)nc2-c2ccc(C)cc2)cc1 | . | . | . | 4 | 0
Cc1cc(OCC(=O)NC2CCN(Cc3ccccc3)CC2)c2c(C)cc(=O)oc2c1 | -39 | -2 | 54* | -22 | 0
CCN(CC)S(=O)(=O)c1ccc(/C=C/C(=O)N(c2ccccn2)C2CCCCC2)cc1 | -8 | 0 | -2 | 1 | 2
O=C(CN1C(=O)S/C(=C\c2cccs2)C1=O)Nc1ccc(C(=O)O)c(O)c1 | -6 | -2 | 40* | 8 | -1
CCOc1ccc(-c2nc(-c3cccnc3)no2)cc1 | 5 | -1 | -18 | -4 | 0
O=C(CNC(=O)c1ccccc1)N/N=C/c1cn[nH]c1-c1ccccc1 | -6 | 1 | 9 | -2 | 9
CC(=O)Nc1cc[n+](C(C)C(=O)c2ccc(Br)cc2)cc1 (stereo not drawn) | -25 | -4 | 54* | -23 | 0
CC(CCc1ccccc1)NC(=O)C(C)OC(=O)c1ccco1 (stereo not drawn) | 0 | -2 | -6 | 8 | -1
O=C(CN1C(=O)c2cccnc2Oc2ccc(Cl)cc21)NC1CCCCCC1 | 0 | 4 | 41* | -9 | 0
Cc1ccc2nc(-c3cccnc3SCC(=O)N3c4ccccc4CC3C)[nH]c2c1 (stereo not drawn) | -5 | -2 | -5 | -4 | 0
COC(=O)c1cc(OC)c(OC)cc1N1C(=O)CC(C)(C)CC1=O | -5 | 1 | 2 | -5 | -2
CCCC(c1nnnn1Cc1ccc(F)cc1)N1CCN(C2CCCCC2)CC1 (stereo not drawn) | -21 | -1 | -12 | 3 | -1
O=C(COCc1cc(-c2cccs2)on1)NCc1cccc(Cl)c1 | . | . | . | 2 | 0
COc1ccc([N+](=O)[O-])cc1NC(=O)C(C)c1ccccc1 (stereo not drawn) | 5 | 0 | 32* | -3 | 0
O=C(c1cnn2cccnc12)N1CCN(Cc2ccc3c(c2)OCO3)CC1 | -5 | -2 | -5 | -4 | 18
CCOC(=O)c1sc(NC(=O)c2ccncc2)c(C#N)c1C | ? | 0 | -1 | 31* | 8
COCCCN(C(=O)Cc1coc2cc(C)c(C)cc12)c1c(N)n(Cc2ccccc2)c(=O)[nH]c1=O | -2 | -1 | 48* | 5 | 0
CCOC(=O)c1c(C)oc2c1c(C=NCCO)c(O)c1ccccc12 | 20 | 8 | -25 | 12 | 3
CC1CCCCN1C(=O)c1cccc(NC(=O)c2ccccc2)c1 (stereo not drawn) | -9 | -4 | 37* | -2 | -1
OC(COc1ccccc1)CN1CCN(Cc2ccc3c(c2)OCO3)CC1 (stereo not drawn) | -7 | 1 | 36* | -25 | 1
O=C1c2ccccc2C(=O)N1CCCc1nc(-c2ccccn2)no1 | -3 | -3 | 36* | 14 | 0
COC(=O)CN1C(c2ccc(OC)cc2)=Nc2ccc(Cl)cc2C1c1ccccc1 (stereo not drawn) | 9 | 3 | 91* | -24 | 1
Cc1ccc(Cn2ccn(CC(=O)Nc3ccccc3C(F)(F)F)c(=O)c2=O)cc1 | . | . | . | -10 | 1
O=C(Nc1ccc(Cl)cc1Cl)NC1CCN(S(=O)(=O)c2ccc(F)cc2)CC1 | 0 | -2 | -7 | -1 | 0
Cc1nn(CC(=O)NCCN2CCOCC2)c(=O)c2ccccc12 | -7 | -4 | 8 | 1 | 0
CC(C)COP(=O)(OCC(C)C)C(O)c1ccccc1F (stereo not drawn) | -2 | -1 | 52* | -4 | 0
